The source of these data is paper PMC7819943, “Rice protein-binding microarrays: a tool to detect cis-acting elements near promoter regions in rice”.

In all, about 39,000 sequences were measured (“fluorescence intensity (a.u.)”: median about 4,300, highest 2% from about 39,000 on). Shown is part of a subset that was picked to be rich in the highest values.

The target in the assay is T1, OsSMF1 (Oryza sativa, UniProt Q6ZLB0 1-436).
T1 sequence: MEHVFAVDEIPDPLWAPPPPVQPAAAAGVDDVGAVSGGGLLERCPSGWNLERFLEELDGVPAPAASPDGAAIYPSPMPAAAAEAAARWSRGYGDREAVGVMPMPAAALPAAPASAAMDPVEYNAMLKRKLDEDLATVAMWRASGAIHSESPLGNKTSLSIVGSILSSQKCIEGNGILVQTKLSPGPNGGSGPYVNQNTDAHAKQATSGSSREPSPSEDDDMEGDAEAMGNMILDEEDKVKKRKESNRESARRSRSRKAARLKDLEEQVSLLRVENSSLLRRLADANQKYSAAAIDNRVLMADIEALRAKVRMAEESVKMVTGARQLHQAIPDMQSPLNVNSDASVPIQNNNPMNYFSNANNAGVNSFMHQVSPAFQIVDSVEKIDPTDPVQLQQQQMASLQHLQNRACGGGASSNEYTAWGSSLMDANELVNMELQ
Briefly: protein-binding microarray (RPBM); PBS, 2% BSA, 51.3 ng/ul salmon testes DNA, 50 uM zinc acetate, 200 nM TF, 25 C, 1 h; high values mean tight binding. As to conditions: protein: recombinant; tags: N-terminal polyhistidine and DsRed monomer fusion (pET32a); chain copies: 2; label: CyDye5-dUTP incorporated in the synthesized complementary strand; 3' TTTTT single-stranded linker to array surface; dsDNA, one strand shown. In a few lines: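 An Axon 4000B scanner gave the binding signal as per-feature fluorescence intensity in arbitrary units. This followed washing of a custom Agilent array that had been incubated for 1 h at 25 °C with 200 nM protein in PBS, 2% BSA, salmon testes DNA and 50 µM zinc acetate. The proteins were transcription factors fused at the N-terminus to polyhistidine and DsRed, expressed in E. coli BL21-CodonPlus and purified on Ni–NTA.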
Take “GATTGAATCATATCGTATCCTTTGAAATTCCTATGGAATGCGGAGTCACCTAGTGCAG”: the binding signal was 4120 fluorescence intensity (a.u.).
Regarding “TGAGAATACCAGATGACAAAAGGTGACAGTAGTTAGGAACCGGAGTCACCTAGTGCAG”, the binding signal was 4190 fluorescence intensity (a.u.).
Next, “CTTTGGCTTTTAGCCATAGACTTTGATCCATGAGTTAGAACGGAGTCACCTAGTGCAG”: 40900 fluorescence intensity (a.u.); “TGCTGTCGATGTGCTTATCTTTCGATTTATTCCTCTCATCCGGAGTCACCTAGTGCAG”: 3200 fluorescence intensity (a.u.).
The result for “CATGGTAGAAAATTAGATTATGGTGCATTTGCTGCAAATGCGGAGTCACCTAGTGCAG” reads 3860 fluorescence intensity (a.u.).
In the case of “CCGGCCCAACACCACTAACACGTTCAGCCCCAATCCCCAACGGAGTCACCTAGTGCAG”, the binding signal was 42400 fluorescence intensity (a.u.).
Next, “CCCACCACACACCCGGCCCCACATGTCATCCACCCATCCACGGAGTCACCTAGTGCAG”: 4500 fluorescence intensity (a.u.).
In the case of “TCCCGCCAAATCACCGATCCGCGCCTCACGCCACGTCAACCGGAGTCACCTAGTGCAG”, the binding signal was 16000 fluorescence intensity (a.u.).
The result for “AGTTGAGCTCCTTGTCATTGATGAAGCTGCTGCTATTCCACGGAGTCACCTAGTGCAG” reads 3740 fluorescence intensity (a.u.).
Next, “CGCGATCCTGACAGTATATTCTATCTTTGACACAGTCTGACGGAGTCACCTAGTGCAG”: 3320 fluorescence intensity (a.u.).
Next, “CGCATACCGGCCAGAAACACGACGGCGACGAGGTGCACTACGGAGTCACCTAGTGCAG”: 41500 fluorescence intensity (a.u.).
For “GAACGGAACGCAACGTGCGGAGAGAGAGCGAGAGAGAAGCCGGAGTCACCTAGTGCAG”, the binding signal is 30600 fluorescence intensity (a.u.).
The result for “CGGTGACGACCACCCCACCTCACGATCCAACGGCCAATACCGGAGTCACCTAGTGCAG” reads 4080 fluorescence intensity (a.u.).
The result for “TCGCTGATGAAAATGATGAGCATGGTGAGGGGAAGAAGGGCGGAGTCACCTAGTGCAG” reads 22400 fluorescence intensity (a.u.); that for “CGCAGCCCGAGCCCGCCGTATTCCACGTCGACGCTGTCGTCGGAGTCACCTAGTGCAG”, 5720 fluorescence intensity (a.u.).
Take “TGCGAGGTGGTGGTGATTGCTTCGTCGGCTGTTGATTTCTCGGAGTCACCTAGTGCAG”: the binding signal was 3300 fluorescence intensity (a.u.).
Next, “CATTTTCCAGGCCAAGCCAGCTCACATCACCAGAGCAACACGGAGTCACCTAGTGCAG”: 3720 fluorescence intensity (a.u.).
For the sequence “GCTACACTTAACGCTGTCCACAACTCCACATACGCGTTACCGGAGTCACCTAGTGCAG”, the binding signal was 3330 fluorescence intensity (a.u.).
Next, “CGAAAATGATCTGACACTTATTCGAAAGCAACGTCACAAGCGGAGTCACCTAGTGCAG”: 4300 fluorescence intensity (a.u.); “TCCAAATCCTATGAAATTCCTATGGAAATCCACGTTGCATCGGAGTCACCTAGTGCAG”: 7670 fluorescence intensity (a.u.).
The result for “AGATTAAGGAGTCCTCCATCTATATAATCCAATCTATCTCCGGAGTCACCTAGTGCAG” reads 21400 fluorescence intensity (a.u.).
Consider “AGCTTCGGTTTTCTTACTCAGCACAACGGGGTGGTGGCGCCGGAGTCACCTAGTGCAG”, for which the binding signal was 5360 fluorescence intensity (a.u.).
On to “ATAATAAACTGAGAGGAGGATAGTAATATGTACTTAGTAACGGAGTCACCTAGTGCAG”, for which the binding signal was 48400 fluorescence intensity (a.u.).
The result for “CGCACTTCCGTCGCCTCCCCGCATCGCGTCGTACAACGGGCGGAGTCACCTAGTGCAG” reads 18300 fluorescence intensity (a.u.).
The result for “TGTGGTGGCTGAGTCATCGTGGGATCCACGTGGGCCCCACCGGAGTCACCTAGTGCAG” reads 24700 fluorescence intensity (a.u.); that for “TGTCATAAATTGTACCGACATGATACACATGTCCGATACTCGGAGTCACCTAGTGCAG”, 39400 fluorescence intensity (a.u.); that for “CCCATAACTGAATTGTTAATTTTGTCACGCGAGCAACGCACGGAGTCACCTAGTGCAG”, 19300 fluorescence intensity (a.u.).
Regarding “AAAGGAAAGGCGCGTCACGGCGTCAGACGAGACGACGACGCGGAGTCACCTAGTGCAG”, the binding signal is 3340 fluorescence intensity (a.u.).
For “TTTGATGCTGATTATAGGAAAATGTAAATGTTTCTATATACGGAGTCACCTAGTGCAG”, the binding signal was 39500 fluorescence intensity (a.u.).
Next, “ACTATTGTTTGGTAGTAAAATTGATAATTAAATGACTATACGGAGTCACCTAGTGCAG”: 40900 fluorescence intensity (a.u.); “ATAGGAAGGGAAGCAACGGAGGAGGAGATCGGCTGGTGGTCGGAGTCACCTAGTGCAG”: 7740 fluorescence intensity (a.u.); “ACGATTAATTGTTTAGTAAGCGTGCTGACGTTAAACGAGACGGAGTCACCTAGTGCAG”: 3690 fluorescence intensity (a.u.).
Next, “AAAGGGCAGGCACATCGCTTTCGGGCCCTGTCACGTACCCCGGAGTCACCTAGTGCAG”: 3920 fluorescence intensity (a.u.); “CCGCCTGACACGTGTAAGAGCAAGTTTAATAGTATAGCCCCGGAGTCACCTAGTGCAG”: 13800 fluorescence intensity (a.u.); “GCGCGCGCGCGCGGGCATAGGCGACGCCGCGACGGTGCGGCGGAGTCACCTAGTGCAG”: 3890 fluorescence intensity (a.u.).
The result for “GAGCGCGGAAGCCGGCGGCGGCCGTACGTGTTCGGCCGGCCGGAGTCACCTAGTGCAG” reads 3410 fluorescence intensity (a.u.); that for “GGCCAGGCCACCCCAACACGCCAGCCTCCCGGGCCGTTGACGGAGTCACCTAGTGCAG”, 3250 fluorescence intensity (a.u.); that for “ACACGTGGGTCCACGTAGGCGACACGTCAATGCCACGTCACGGAGTCACCTAGTGCAG”, 55900 fluorescence intensity (a.u.).
With “AAGAGCGTTTAAACAAGCTGTGGAGTCAGCAGATAGATTACGGAGTCACCTAGTGCAG”, the binding signal is 3940 fluorescence intensity (a.u.).
Take “AGTCGCACGCCAAGTGTTTGTTGTTTTGCCAAGCAAGATGCGGAGTCACCTAGTGCAG”: the binding signal was 3520 fluorescence intensity (a.u.).
The result for “CTCCTGCCCACCAATCTTGCGGCGGAAAACAAGGCGTGATCGGAGTCACCTAGTGCAG” reads 4000 fluorescence intensity (a.u.); that for “ACTACAAATAGATCGAACAGAAACAGAGCATCACGACGACCGGAGTCACCTAGTGCAG”, 40300 fluorescence intensity (a.u.).
